Source: PubChem BioAssay (Tox21)
Values joined by “and” are separate entries in the source; they are usually repeats but may differ in a detail not shown here. Equal values may be shown once. Records with an inconclusive call do not appear. Where a call stands in place of a potency, no number is given. A structure can be active in one record and inactive in another. Active and inactive are the calls of the source. Calls come from the whole dose curve; as a rule, active = well fitted cell-killing curve with a large enough effect in the repeat runs; inconclusive = weak or mixed curves; inactive = flat fitted curve, though single readings scatter. Residues, ends and D or L forms follow the SMILES beside them.

Experiment: qHTS assay to identify small molecule antagonists of the estrogen related receptor (ERR) signaling pathway from Tox21 library - cell viability counter screen (AID 1224834); note: nearly all actives have a fitted effect of over 30% in size
Details: ERR reporter cells viability, CellTiter-Fluor, 17.5 h; series mostly up to 92.4 µM
From the text: National Center for Advancing Translational Sciences [NCATS]
NIH Chemical Genomics Center [NCGC]
U.S. Environmental Protection Agency [EPA]
National Institutes of Environmental Health Sciences [NIEHS]
National Toxicology Program [NTP]
U.S. Food and Drug Administration [FDA]
Estrogen related receptors (ERRs), the first orphan nuclear receptors discovered, play an important role in the control of cellular energy metabolism. ERRs are required for high-energy production in response to the environmental challenges. ERR-alpha was also identified as an adverse marker for breast cancer progression; ERR-alpha-positive tumors have a poor prognosis. To screen and to identify environmental compounds that perturb the ERR signaling pathways could provide valuable information for potential therapeutic or preventive measures in the treatment of metabolic disease. To differentiate true ERR antagonists or agonist from cytotoxic substances, the assay is multiplexed with cell viability assay.
Tox21 Assay Protocol Summary:
The ERR cells were dispensed at 2,000 cells/5 ul/well in 1536-well white plates using a Multidrop dispenser. After the assay plates were incubated at a 37 C/5% CO2 incubator for 6 hours, 23 nL of compounds dissolved in DMSO, positive and negative controls or DMSO only was transferred to the assay plate by a pin tool. The plates were incubated at 37 C for 17.5 hours. 1 ul/well of CellTiter-Fluor reagent was added into the assay plates using a Flying Reagent Dispenser. After 30-minute incubation at 37 C/5% CO2, the fluorescence intensity in the plates was measured using a ViewLux plate reader.
Potency is the fitted concentration of half-maximal effect.

SMILES | Potency
O=C(O)CS | inactive
COC(=O)[C@H](Cc1ccccc1)NC(=O)[C@@H](N)CC(=O)O (H-Asp-Phe-OMe) | inactive
c1ccc2[nH]ccc2c1 | 26.9 µM (active) and inactive
N=C(N)c1ccc(OCCCCCOc2ccc(C(=N)N)cc2)cc1 | inactive
NC(N)=NC(=O)c1nc(Cl)c(N)nc1N | inactive
Nc1ccc(S(=O)(=O)Nc2nccs2)cc1 | inactive
Cc1ccc(O)cc1 | inactive
O=S(=O)(O)c1ccc2cc(O)ccc2c1 | inactive
NC(=O)c1ccccc1O | inactive
O=C(O)CCCCC(=O)O | inactive
OCCc1ccccc1 | inactive
O=NO | inactive
CC(O)CO (stereo not given) | inactive
CCCC(CCC)C(=O)O | inactive
O=S(=O)(O)NC1CCCCC1 | inactive
CCC1(c2ccccc2)C(=O)NCNC1=O | inactive
NC(=O)NC1NC(=O)NC1=O (stereo not given) | inactive
O=C(O)c1cccnc1 | inactive
O=C(O)c1[nH]n(-c2ccc(S(=O)(=O)O)cc2)c(=O)c1N=Nc1ccc(S(=O)(=O)O)cc1 | 26.6 µM (active) and 27.4 µM (active) and 28.6 µM (active)
OC(Cn1cncn1)(Cn1cncn1)c1ccc(F)cc1F | inactive

SMILES | Potency
CCOc1ccc(NC(=O)CC(C)O)cc1 (stereo not given) | inactive
CCCC(O)C(CC)CO (stereo not given) | inactive
O=C(c1ccccc1)c1ccccc1 | inactive
Oc1ccc(/C=C/c2cc(O)cc(O)c2)cc1 | 21.9 µM (active) and 21.7 µM (active) and 26.6 µM (active)
O=C(O)c1cccc([N+](=O)[O-])c1 | inactive
Nc1ccc(S(=O)(=O)c2ccc(N)cc2)cc1 | inactive
Nc1ccc(O)c(C(=O)O)c1 | inactive
CC(C)[C@@H]1CC[C@@H](C)C[C@H]1O | inactive
O=C(O)CCC(=O)O | inactive
O=C1NC(=O)c2ccccc21 | inactive
O=C(c1ccccc1)C(O)c1ccccc1 (stereo not given) | inactive
Nc1ccn([C@H]2CC[C@@H](CO)O2)c(=O)n1 | inactive
O=C(O)C(=O)O | inactive
CCCCCCCCCCCCCCCC(=O)O | inactive
CC(=O)OCC(COC(C)=O)OC(C)=O | inactive
C[C@]12C=CC(=O)C=C1CC[C@@H]1[C@@H]2[C@@H](O)C[C@@]2(C)[C@H]1CC[C@]2(O)C(=O)CO | inactive
NNC(=O)c1ccncc1 | inactive
Cc1ccc(S(=O)(=O)NC(=O)NN2CCCCCC2)cc1 | inactive
Cc1ccc(C)c(OCCCC(C)(C)C(=O)O)c1 | inactive
COc1c2occc2cc2ccc(=O)oc12 | inactive
